Data from PubChem BioAssay (EPA / NIEHS).
Several values for one entry are separate records, joined by “and”; a condition that tells them apart may be missing. Equal entries are not always repeated. Activity calls are given as the source filed them. Rule for the calls: active = hit-call score of the fitted dose curve at least 0.9, where 1 is the maximum; inactive = score below 0.9.

Read-out: catalase (CAT), CAT (gene 847)
Assay: LTEA_HepaRG_CAT: Life Technologies and Expression Analysis (LTEA) Assay for catalase (CAT) using HepaRG (AID 2283452);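 for AC50: TaqMan qRT-PCR signal normalized to ACTB GAPDH and POLR2A housekeeping genes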
Conditions: mRNA level, 48 h; actives raise or lower the signal
How it was run: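 Differentiated HepaRG cells in serum-free induction medium were dosed 48 h in duplicate, eight half-log concentrations from 100 uM in 0.5% DMSO. Transcript measured by TaqMan qRT-PCR, normalised to ACTB/GAPDH/POLR2A, fitted bidirectionally against DMSO.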

SMILES | outcome | AC50
CCCCOC(=O)c1ccccc1C(=O)OCCCC | inactive | –
COC(=O)N(OC)c1ccccc1COc1ccn(-c2ccc(Cl)cc2)n1 | – | 68.4 µM (active)
O=C(Nc1ccccc1)Nc1ccnc(Cl)c1 | – | 65.3 µM (active)
CN(C)C(=S)SSC(=S)N(C)C | inactive | –
CS/C(C)=N/OC(=O)N(C)SN(C)C(=O)O/N=C(\C)SC | inactive | –
CC(C)(C)c1ccc(CSc2cnn(C(C)(C)C)c(=O)c2Cl)cc1 | – | 1.85 µM (active)
COc1ccc(C(c2ccc(OC)cc2)C(Cl)(Cl)Cl)cc1 | – | 89.1 µM (active)
N#Cc1cc(Br)c(O)c(Br)c1 | – | 9.54 µM (active)
CC(Oc1ccc(Cl)cc1Cl)C(=O)O (configuration not stated) | inactive | –
COc1cnc(OC)n2nc(NS(=O)(=O)c3c(OCC(F)F)cccc3C(F)(F)F)nc12 | inactive | –
CCCCC(CC)COC(=O)c1ccccc1C(=O)OCC(CC)CCCC (configuration not stated) | inactive | –
COC(=O)C=C(C)OP(=O)(OC)OC | inactive | –
C#CCOS(=O)OC1CCCCC1Oc1ccc(C(C)(C)C)cc1 (configuration not stated) | – | 20.5 µM (active)
COC(=O)c1ccccc1C(=O)OC | inactive | –
O=C(O)COc1nc(Cl)c(Cl)cc1Cl | inactive | –
CCCCNC(=O)OCC#CI | inactive | –
N#Cc1nn(-c2c(Cl)cc(C(F)(F)F)cc2Cl)c(N)c1S(=O)C(F)(F)F (configuration not stated) | – | 29.5 µM (active)
Cc1ccc(-c2c(Cl)nc(C#N)n2S(=O)(=O)N(C)C)cc1 | – | 7.28 µM (active)
CCc1nn(C)c(C(=O)NCc2ccc(C(C)(C)C)cc2)c1Cl | – | 6.22 µM (active)
CCCN(CCC)c1c([N+](=O)[O-])cc(S(N)(=O)=O)cc1[N+](=O)[O-] | – | 93.6 µM (active) and 50 µM (active) and 77.6 µM (active)
OC(c1ccc(Cl)cc1)(c1cncnc1)c1ccccc1Cl (configuration not stated) | – | 87.6 µM (active)
Fc1ccc(Oc2ccnc3cc(Cl)cc(Cl)c23)cc1 | inactive | –
CNC(=O)ON=CC(C)(C)SC | inactive | –
COP(N)(=O)SC (configuration not stated) | inactive | –
CC(C)C1(C)N=C(c2nc3ccccc3cc2C(=O)O)NC1=O (configuration not stated) | inactive | –
O=C(O)c1nc(Cl)ccc1Cl | inactive | –

Read-out: flavin-containing dimethylaniline monooxygenases 3 (FMO3), FMO3 (gene 2328)
Assay: LTEA_HepaRG_FMO3: Life Technologies and Expression Analysis (LTEA) Assay for flavin-containing dimethylaniline monooxygenases 3 (FMO3) using HepaRG (AID 2283453);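 for AC50: differentiated human HepaRG liver cells in serum-free induction medium; FMO3 transcript by TaqMan qRT-PCR normalized to ACTB GAPDH and POLR2A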
Conditions: mRNA level, 48 h; actives raise or lower the signal
How it was run: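 FMO3 transcript quantified by TaqMan qRT-PCR against three housekeeping genes after 48 h chemical exposure of HepaRG cells. Eight-point half-log series, top 100 uM, 0.5% DMSO vehicle; phenobarbital 1mM induction control; up- or down-regulation fitted.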

SMILES | outcome | AC50
CCCCOC(=O)c1ccccc1C(=O)OCCCC | inactive | –
COC(=O)N(OC)c1ccccc1COc1ccn(-c2ccc(Cl)cc2)n1 | – | 75.7 µM (active)
O=C(Nc1ccccc1)Nc1ccnc(Cl)c1 | – | 69 µM (active)
CN(C)C(=S)SSC(=S)N(C)C | inactive | –
CS/C(C)=N/OC(=O)N(C)SN(C)C(=O)O/N=C(\C)SC | inactive | –
CC(C)(C)c1ccc(CSc2cnn(C(C)(C)C)c(=O)c2Cl)cc1 | – | 2.68 µM (active)
COc1ccc(C(c2ccc(OC)cc2)C(Cl)(Cl)Cl)cc1 | – | 79.5 µM (active)
N#Cc1cc(Br)c(O)c(Br)c1 | – | 12.7 µM (active)
CC(Oc1ccc(Cl)cc1Cl)C(=O)O (configuration not stated) | inactive | –
COc1cnc(OC)n2nc(NS(=O)(=O)c3c(OCC(F)F)cccc3C(F)(F)F)nc12 | inactive | –
CCCCC(CC)COC(=O)c1ccccc1C(=O)OCC(CC)CCCC (configuration not stated) | inactive | –
COC(=O)C=C(C)OP(=O)(OC)OC | inactive | –
C#CCOS(=O)OC1CCCCC1Oc1ccc(C(C)(C)C)cc1 (configuration not stated) | – | 27.2 µM (active)
COC(=O)c1ccccc1C(=O)OC | inactive | –
O=C(O)COc1nc(Cl)c(Cl)cc1Cl | inactive | –
CCCCNC(=O)OCC#CI | – | 50 µM (active)
N#Cc1nn(-c2c(Cl)cc(C(F)(F)F)cc2Cl)c(N)c1S(=O)C(F)(F)F (configuration not stated) | – | 54.9 µM (active)
Cc1ccc(-c2c(Cl)nc(C#N)n2S(=O)(=O)N(C)C)cc1 | – | 19.5 µM (active)
CCc1nn(C)c(C(=O)NCc2ccc(C(C)(C)C)cc2)c1Cl | – | 14.2 µM (active)
CCCN(CCC)c1c([N+](=O)[O-])cc(S(N)(=O)=O)cc1[N+](=O)[O-] | – | 95.4 µM (active) and 77.8 µM (active) and 76.4 µM (active)
OC(c1ccc(Cl)cc1)(c1cncnc1)c1ccccc1Cl (configuration not stated) | – | 77.8 µM (active)
Fc1ccc(Oc2ccnc3cc(Cl)cc(Cl)c23)cc1 | – | 85.8 µM (active)
CNC(=O)ON=CC(C)(C)SC | inactive | –
COP(N)(=O)SC (configuration not stated) | inactive | –
CC(C)C1(C)N=C(c2nc3ccccc3cc2C(=O)O)NC1=O (configuration not stated) | inactive | –
O=C(O)c1nc(Cl)ccc1Cl | inactive | –
